Rows were chosen to be rich in hits. Some 19% of all compounds tested hit in one or more screens of this group.
DT40 TDP1 CPT – growth inhibition of DT40 Tdp1-/-;hTDP1 cells with camptothecin (screen for TDP1 inhibitors). chicken DT40 Tdp1-/-;hTDP1 cells + 20 nM CPT, ATP luminescence, 48 h. Potency, µM (doses to about 46.2 µM), actives largely listed as inhibitors. 12% of 420,000 active. AID 686979; also: nearly all actives have a fitted effect of over 55% in size
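Chicken DT40 Tdp1-/- cells stably complemented with human TDP1 were seeded at 400 cells/well in medium containing 20 nM camptothecin, exposed to pin-transferred compounds, and grown at 37 °C for at least 48 hr. Viability was read as ATP luminescence.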
RORg inh – inhibitors of mouse ROR gamma transcriptional activity; P51450; Drosophila S2 Gal4-RORgamma UAS-luciferase reporter, 20 h; Potency, µM (titrated, usually from 53.6 µM), actives largely listed as inhibitors; 5.4% of 310,000 active; also: nearly all actives have a fitted effect of over 60% in size
Target sequence (P51450 whole entry, looked up, the tested form may be a part): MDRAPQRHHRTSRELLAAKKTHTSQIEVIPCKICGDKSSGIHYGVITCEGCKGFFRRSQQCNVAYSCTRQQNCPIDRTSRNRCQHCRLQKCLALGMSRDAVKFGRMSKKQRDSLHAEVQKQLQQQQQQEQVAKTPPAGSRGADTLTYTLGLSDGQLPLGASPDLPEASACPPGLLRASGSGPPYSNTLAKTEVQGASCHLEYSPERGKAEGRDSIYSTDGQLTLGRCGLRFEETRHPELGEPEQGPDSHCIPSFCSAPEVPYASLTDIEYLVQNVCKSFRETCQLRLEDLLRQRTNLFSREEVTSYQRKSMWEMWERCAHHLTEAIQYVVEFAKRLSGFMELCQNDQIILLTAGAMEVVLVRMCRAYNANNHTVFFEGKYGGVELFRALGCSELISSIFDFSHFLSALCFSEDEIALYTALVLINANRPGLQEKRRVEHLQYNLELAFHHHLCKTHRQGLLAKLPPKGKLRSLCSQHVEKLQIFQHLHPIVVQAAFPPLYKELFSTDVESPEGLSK
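Using a luciferase readout, inhibitors were identified by reduced reporter activity in Drosophila cells coexpressing a copper-inducible Gal4–ROR gamma fusion and UAS-driven Photinus luciferase, incubated 20 hr after 700 uM copper sulfate.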
VP16 counter – Gal4-VP16 reporter inhibition counter-screen; Drosophila S2 Gal4-VP16 UAS-luciferase, luminescence, 20 h; Potency, µM (highest dose often 53.6 µM), most hits filed as inhibitors; 3.5% of 310,000 active;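 also: Gal4-VP16 expression switched on by copper sulfate through the metallothionein promoter; nearly all actives have a fitted effect of over 50% in size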
TDP1 inh – TDP1 (human) enzyme inhibition; Q9NUW8; recombinant TDP1, AlphaScreen DNA substrate cleavage; Potency, µM (series often up to 130 µM), most hits filed as inhibitors; 0.28% of 350,000 active; AID 485290; also: nearly all actives have a fitted effect of over 40% in size
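AlphaScreen read-out: signal falls as enzyme removes the 3' tyrosine-FITC from a 5'-biotinylated DNA oligo (15 nM, 5 min, RT). Enzyme was E. coli-made recombinant Tdp1 at 1 nM, exposed to compound for 15 min beforehand; beads 10 ug/ml, 10 min.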
DT40 TDP1 no CPT – qHTS for Inhibitors of human tyrosyl-DNA phosphodiesterase 1 (TDP1): qHTS in cells in absence of CPT; AID 686978, 2013; Potency, µM (top dose mostly 46.2 µM), most hits filed as inhibitors; DT40 Tdp1-/- hTDP1 cells, no CPT, ATP luminescence, 48 h; 15% of 420,000 active; also: nearly all actives have a fitted effect of over 55% in size
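Luminescent ATP content (CellTiter-Glo) served as the growth readout. Knockout chicken DT40 cells expressing human TDP1 were exposed to compounds without camptothecin for a minimum 48 hr at 37 °C.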
Numbers stand for hits; 0 = inactive; ? = inconclusive; - = not tested or not shown; [ ] = dose if it differs, or a comment. Calls follow the shape of the dose curve; as a rule, active = well fitted curve in the direction sought with a large enough effect; inconclusive = small, poorly fitted or top-dose-only effect, or another doubt; inactive = no such curve, though single readings can be large; an effect the other way counts as inactive or inconclusive.

SMILES	DT40 TDP1 CPT	RORg inh	VP16 counter	TDP1 inh	DT40 TDP1 no CPT
COc1cc(/C=N/NC(=O)c2cc(-c3ccccc3)sc2N)cc(OC)c1OC	16.4µM	0	0	-	16.4µM
Cc1cc(C)n(-c2ccc(NC(=O)C3CCCCN3C(=O)c3cc(C)oc3C)cc2)n1 (configuration not stated)	15µM	0	0	0	?
Nc1ccccc1C(=O)Nc1ccc(Cl)cc1Cl	0	0	0	0	?
O=C(COCc1cc(-c2cccs2)on1)NCc1ccc(Cl)cc1	0	-	-	0	0
CCN(CC)CCn1c2c(c(SCC(=O)Nc3ccc(C)c(F)c3)nc1=O)CCC2	0	-	-	-	0
O=C(Cc1ccccc1)N1CCc2[nH]nc(-c3ccccc3)c2C1	0	0	0	-	0
CCc1c(C)nc2ncnn2c1NCCc1ccc(Cl)cc1	16µM	?	11µM	0	9.2µM
Cc1cc(C)c2c(n1)SCC(=O)N2CC(=O)Nc1cccc(Cl)c1	?	0	0	-	0
Cc1cc(C)c(OCC(=O)Nc2ccccn2)c([N+](=O)[O-])c1	0	0	0	0	0
CCCN(CCC)S(=O)(=O)c1ccc(C(=O)Nc2nnc(CSC)o2)cc1	?	0.891µM	1.26µM	0	?
O=C1c2ccccc2C(c2nnnn2-c2ccc3c(c2)OCCO3)N1CCOc1ccccc1 (configuration not stated)	0	-	-	-	?
COC(=O)[C@@]1(C)[C@H]2C(=O)N(C)C(=O)[C@H]2[C@H]2CN=C(SCc3ccc(C#N)cc3)N21	0	-	-	0	0
NC(=O)C1(N2CCCCC2)CCN(C(=O)NC23CC4CC(CC(C4)C2)C3)CC1	0	0	0	0	0
O=C(COc1ccc(Cl)cc1Cl)NNC(=S)Nc1ccc(F)cc1	0	3.5µM	?	0	0
O=c1n(Cc2ccc(F)cc2)nc2n1-c1ccccc1SC2	?	0	0	0	?
CCCCn1c(SCc2ccccc2C)nc2ccsc2c1=O	?	-	-	0	?
CC12CCC(c3n[nH]c(=S)nc31)C2(C)C (configuration not stated)	0	13µM	?	0	0
Cc1cc(NC(=O)Cn2ccc([N+](=O)[O-])n2)no1	0	0	0	0	0
CC(C)CN(CC(C)C)CC(O)Cn1cc(/C=C/C(=O)c2ccccc2)c2ccccc21 (configuration not stated)	4.1µM	-	-	0	4.6µM
O=C(NCC1CC1)Nc1ccc(Cl)cc1	0	0	0	-	?
Nc1sc(Cc2ccccc2)cc1C(=O)NC1CCCCC1	?	-	-	-	15µM
CN(CCO)S(=O)(=O)c1ccc2c(c1)C(=NO)c1cc(S(=O)(=O)N(C)CCO)ccc1-2	0	0	0	0	12µM
CC(C)=CCOc1ccc([C@@H]2COc3c(ccc4c3C=CC(C)(C)O4)C2)c(O)c1	16.4µM	-	-	-	20.6µM
Cc1ccc(-c2nc3c4ccccc4n(Cc4cccc(Cl)c4)c(=O)n3n2)cc1	0	-	-	0	?
Cc1cc(Oc2ccccc2)nc(SCC(=O)Nc2ccccc2)n1	?	0	0	0	0
SMILES	DT40 TDP1 CPT	RORg inh	VP16 counter	TDP1 inh	DT40 TDP1 no CPT
CNc1cc2c(Nc3cccc(Br)c3)ncnc2cn1	-	13µM	13µM	0	-
Cc1cccc(-c2noc(-c3ccc(Cl)cc3[N+](=O)[O-])n2)c1	0	2.5µM	10µM	0	0
CCN(CC)CCCNC(=O)/C=C/C(=O)O	18.4µM	0	0	0	20.6µM
COc1ccc(NC(=O)CC2Nc3cc(C)c(C)cc3NC2=O)c([N+](=O)[O-])c1 (configuration not stated)	?	0	0	0	5.8µM
CC(C)C(N)c1csc(Nc2ccc(C(F)(F)F)cn2)n1 (configuration not stated)	21µM	-	-	-	?
O=C(O)COc1ccc(/C=C/C(=O)c2ccc(C3CCCCC3)cc2)cc1	?	?	0	-	18µM
Cc1nn2c(N3CCN(C)CC3)cc(C(C)(C)C)nc2c1-c1ccccc1	?	?	?	0	?
CCCCSC1=C(C#N)C(c2ccccc2C)C(C(=O)OCC)C(=O)N1 (configuration not stated)	0	0	0	0	0
CC1(Cc2ccccc2C#N)C(=O)Nc2ccc(OC(F)(F)F)cc21 (configuration not stated)	0	-	-	-	0
COc1cnc(-c2ccccn2)nc1Oc1ccccc1Cl	?	2.2µM	13µM	0	?
Cc1cc(C(=O)N/N=C/c2cccn2C)n[nH]1	0	0	0	0	0
O=C(O)C(=Cc1ccc([N+](=O)[O-])cc1)c1cccc(Cl)c1	8.2µM	-	-	-	?
COc1ccc(OC)c(CNC(=O)c2cc(=O)[nH]c3ccc(S(=O)(=O)N4CCCCC4C)cc23)c1 (configuration not stated)	?	-	-	0	16µM
COc1ccc(C(=O)NC(=S)N(C)C2CCCCC2)cc1	?	2µM	4µM	0	?
CN(C)S(=O)(=O)c1ccc(C(=O)Nc2ccccn2)cc1	0	0	0	0	0
O=C(Nc1cccc(Cl)c1)Nc1c[nH]c(=O)[nH]c1=O	0	0	0	-	0
CCN(CC)S(=O)(=O)c1cc(C(=O)Nc2ccc(Cl)cn2)ccc1C	?	0	0	0	16µM
O=C(O)c1cccc(CSc2n[nH]c(-c3ccc(Cl)cc3Cl)n2)c1	0	0	0[10 µM]	0	0
CSc1ccc(CN2CCC2(C)C(=O)NC2CCc3ccccc32)cc1 (configuration not stated)	?	-	-	-	16µM
CCCC[C@H](CC(=O)c1ccccc1)[C@@H](OC(C)=O)C(=O)Oc1c(C(C)C)cccc1C(C)C	13µM	-	-	0	?
COc1cc2ncnc(Nc3ccc4c(c3)OCO4)c2cc1OC	0	0	0	-	0
COc1ccc(S(=O)(=O)N(CC(=O)NCC2CCCO2)Cc2ccccc2)cc1C (configuration not stated)	?	0	0	0	0
COc1ccc(C)cc1S(=O)(=O)NCCC1=CCCCC1	0	0	11µM	0	?
COC(=O)C1=C(N)OC2=C(C(=O)CCC2)C1c1ccccc1OC (configuration not stated)	0	0	0	-	0
O=C(O)CN1C(=O)c2ccc(Oc3ccc4c(c3)C(=O)N(CC(=O)O)C4=O)cc2C1=O	0	0	0	-	0

High-throughput results: PubChem BioAssay, National Center for Advancing Translational Sciences (NCATS)
